The text below walks through data of PubChem BioAssay (NCATS).

Molecules are shown by their SMILES. Results filed as inconclusive are left out. Activity calls are given as the source filed them. The call rests on the fitted dose curve; in most records, active means well fitted curve in the direction sought with a large enough effect; inconclusive means small, poorly fitted or top-dose-only effect, or another doubt; inactive means no such curve, though single readings can be large; an effect the other way counts as inactive or inconclusive.

Experiment [1] can be described thus: NS1 protein of Zika virus - qHTS assay to identify small molecule inhibitors in human HEK 293 cells (AID 1347053). Further: nearly all actives have a fitted effect of over 55% in size. Summed up: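 TR-FRET signal from two anti-ZIKV NS1 antibodies quantified NS1 in HEK 293 cells 24 h after MR766 infection at MOI = 0.5; compounds were added 1 h before virus. Uninfected cells and infected cells defined the NS1 normalization range.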
On the technique in general: qHTS replaces the single test concentration by a dilution series.

Experiment [2] in a line: qHTS of pediatric cancer cell lines to identify multiple opportunities for drug repurposing: Primary screen for TC32 cells (AID 1347089). Further: nearly all actives have a fitted effect of over 60% in size. A digest of the protocol: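 Luminescent ATP read-out (CellTiter-Glo) of metabolically active TC32 cells after 48 h exposure. Concentration-response curves came from 11-point (MIPE, 0.78 nM–46 µM) or 8-point (NPC, 0.59 nM–46 µM) primary titrations; follow-up used 11 points.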

Experiment [3] can be described thus: qHTS of pediatric cancer cell lines to identify multiple opportunities for drug repurposing: Primary screen for DAOY cells (AID 1347090). Further: nearly all actives have a fitted effect of over 55% in size. Summed up:
(§1)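 Cell viability, CellTiter-Glo luminescence; 500-1,000 cells/well, 8- or 11-point titration, 48 h compound exposure at 37 degrees C, 5% CO2. Controls: DMSO neutral, bortezomib 2.3 µM final as positive.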

Experiment [4] in a line: qHTS of pediatric cancer cell lines to identify multiple opportunities for drug repurposing: Primary screen for SJ-GBM2 cells (AID 1347091). A digest of the protocol:
as §1

Experiment [5] is described as follows: qHTS of pediatric cancer cell lines to identify multiple opportunities for drug repurposing: Primary screen for A673 cells (AID 1347092). Further: nearly all actives have a fitted effect of over 45% in size. Summed up:
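Cell viability of A673 measured by CellTiter-Glo ATP luminescence after 48 hours compound exposure. Dilution series spanned 0.78 nM to 46 µM (MIPE, 11-point) or 0.59 nM to 46 µM (NPC, 8-point); bortezomib 2.3 uM positive control.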

Experiment [6] can be described thus: qHTS of pediatric cancer cell lines to identify multiple opportunities for drug repurposing: Primary screen for SK-N-MC cells (AID 1347093). Summed up: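 Metabolically active cells were quantified by ATP-dependent luminescence (CellTiter-Glo, 15 min at room temperature) following 48 h treatment. Cells had been plated at 500-1,000 per well and settled for 5 h beforehand.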
Potency means the concentration at half of the fitted maximal effect.

Take `CC(=O)C1=C(O)C=C2Oc3c(C(C)=O)c(O)c(C)c(O)c3C2(C)C1=O` (configuration not stated): the Potency entry in experiment [1], in experiment [2] and in experiment [3] was “inactive” each time. Moreover, the Potency in experiment [4] is 2350 nM (active); in experiment [5], 187 nM (active).

On to `NC(=O)c1ncn([C@@H]2O[C@H](CO)[C@@H](O)[C@@H]2O)c1N`, for which the Potency result in experiment [1], in experiment [2], in experiment [3], in experiment [4] and in experiment [5] was “inactive” in each case.

As to `NC(=O)c1ncn([C@@H]2O[C@H](CO)[C@@H](O)[C@@H]2O)c1O`, the Potency result in experiment [1], in experiment [2], in experiment [3], in experiment [4], in experiment [5] and in experiment [6] was “inactive” in each case.

With `CC[C@H]1OC(=O)[C@H](C)[C@@H](O[C@H]2C[C@@](C)(OC)[C@@H](O)[C@H](C)O2)[C@H](C)[C@@H](O[C@@H]2O[C@H](C)C[C@H](N(C)C)[C@@H]2O)[C@](C)(OC)C[C@@H](C)C(=O)[C@H](C)[C@@H](O)[C@]1(C)O`, the Potency entry in experiment [1], in experiment [2], in experiment [3], in experiment [4] and in experiment [5] was “inactive” in each case.

Consider `O=C(O)[C@H](CC(=O)N1C[C@@H]2CCCC[C@H]2C1)Cc1ccccc1`, for which the Potency entry in experiment [1], in experiment [2], in experiment [3], in experiment [4] and in experiment [5] was “inactive” throughout.

In the case of `CC(=O)OCC(=O)[C@@]12N=C(C)O[C@H]1C[C@H]1[C@@H]3CCC4=CC(=O)C=C[C@]4(C)[C@@H]3[C@@H](O)C[C@@]12C`, the Potency entry in experiment [1], in experiment [2], in experiment [3], in experiment [4] and in experiment [5] was “inactive” each time.

For `COc1cc([C@@H]2c3cc4c(cc3[C@H](O)[C@H]3COC(=O)[C@@H]23)OCO4)cc(OC)c1OC`, the Potency in experiment [1] was 264 nM (active); in experiment [2], 739 nM (active); in experiment [3], 118 nM (active); in experiment [4], 66.2 nM (active); in experiment [5] it was 93.5 nM (active).

`C=C1C(=CC=C2CCC[C@]3(C)[C@@H]([C@H](C)CCCC(C)(C)O)CC[C@@H]23)C[C@@H](O)C[C@@H]1O`: in experiment [1], the Potency entry was “inactive”. The Potency in experiment [2] is 16500 nM (active); in experiment [3], 4690 nM (active); in experiment [4], 13200 nM (active); in experiment [5], 1480 nM (active); in experiment [6] it was 1480 nM (active).
